Test results published in PMC7862700, “An all-to-all approach to the identification of sequence-specific readers for epigenetic DNA modifications on cytosine”.

What was measured:
Assay in all cases: DAPPL (digital affinity profiling via proximity ligation, sequencing); 10 mM Tris-HCl pH 7.5, 50 mM NaCl, 1 mM DTT, 4% glycerol, room temperature, 30 min; GST-TFs on glutathione beads, 16-mer random dsDNA library, 0.1% formaldehyde crosslink after washing; high values mean tight binding
FLI1 = molecular target: T1, FLI1 (Homo sapiens, UniProt Q01543 1-452); conditions: protein: recombinant; tags: N-terminal GST; dsDNA, one strand shown
T1 sequence: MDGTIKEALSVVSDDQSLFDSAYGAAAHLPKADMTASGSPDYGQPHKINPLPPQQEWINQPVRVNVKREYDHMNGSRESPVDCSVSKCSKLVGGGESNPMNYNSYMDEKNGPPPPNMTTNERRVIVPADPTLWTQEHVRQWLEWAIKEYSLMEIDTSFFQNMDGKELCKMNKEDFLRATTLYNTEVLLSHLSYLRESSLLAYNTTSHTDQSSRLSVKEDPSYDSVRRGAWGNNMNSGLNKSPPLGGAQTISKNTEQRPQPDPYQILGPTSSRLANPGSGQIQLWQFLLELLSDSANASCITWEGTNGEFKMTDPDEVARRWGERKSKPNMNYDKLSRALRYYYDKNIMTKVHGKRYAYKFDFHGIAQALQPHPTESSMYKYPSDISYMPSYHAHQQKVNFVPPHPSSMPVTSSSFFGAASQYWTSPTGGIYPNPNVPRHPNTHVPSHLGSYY
How it was run: (§1)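 Human transcription factors were made in yeast as GST fusions, captured on glutathione beads and barcoded with DNA. With a tag-only sample included, the pool was incubated with 200 nmole of a random double-stranded 16-mer DNA library in Tris/NaCl/DTT/glycerol buffer at room temperature for 30 min, then crosslinked with 0.1% formaldehyde after washing, ligated by proximity, amplified and sequenced. For binding signal, each hexamer's read frequency for a factor is divided by its frequency for the tag-only sample.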

ELK1 = molecular target: T2, ELK1 (Homo sapiens, UniProt P19419 1-428); conditions: protein: recombinant; tags: N-terminal GST; dsDNA, one strand shown
T2 sequence: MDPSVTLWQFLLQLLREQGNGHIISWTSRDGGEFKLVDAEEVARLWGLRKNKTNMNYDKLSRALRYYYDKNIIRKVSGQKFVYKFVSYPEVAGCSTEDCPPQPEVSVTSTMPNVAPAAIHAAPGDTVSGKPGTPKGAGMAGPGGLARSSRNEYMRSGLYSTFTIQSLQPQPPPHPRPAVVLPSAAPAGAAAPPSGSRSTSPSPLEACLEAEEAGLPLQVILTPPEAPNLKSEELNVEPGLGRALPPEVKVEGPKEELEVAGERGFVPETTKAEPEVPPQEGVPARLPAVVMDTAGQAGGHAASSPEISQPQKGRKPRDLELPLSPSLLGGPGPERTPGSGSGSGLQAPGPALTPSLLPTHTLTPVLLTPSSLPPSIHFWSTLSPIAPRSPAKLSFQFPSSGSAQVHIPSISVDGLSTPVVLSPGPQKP
How it was run: as §1

GABPA = molecular target: T3, GABPA (Homo sapiens, UniProt Q06546 1-454); conditions: protein: recombinant; tags: N-terminal GST; dsDNA, one strand shown
T3 sequence: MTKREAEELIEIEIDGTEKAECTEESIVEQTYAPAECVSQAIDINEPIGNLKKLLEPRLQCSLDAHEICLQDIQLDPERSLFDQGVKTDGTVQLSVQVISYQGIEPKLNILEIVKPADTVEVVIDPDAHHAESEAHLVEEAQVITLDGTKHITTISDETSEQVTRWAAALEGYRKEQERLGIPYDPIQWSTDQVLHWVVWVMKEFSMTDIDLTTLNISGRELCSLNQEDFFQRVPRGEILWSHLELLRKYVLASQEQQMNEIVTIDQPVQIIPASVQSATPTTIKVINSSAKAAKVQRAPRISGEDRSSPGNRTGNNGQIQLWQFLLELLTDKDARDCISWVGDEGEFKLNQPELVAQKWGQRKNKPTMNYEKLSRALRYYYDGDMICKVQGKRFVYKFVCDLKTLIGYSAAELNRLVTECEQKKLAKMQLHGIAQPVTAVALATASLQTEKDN
How it was run: as §1

ERG = molecular target: T4, ERG (Homo sapiens, UniProt P11308 1-479); conditions: protein: recombinant; tags: N-terminal GST; dsDNA, one strand shown
T4 sequence: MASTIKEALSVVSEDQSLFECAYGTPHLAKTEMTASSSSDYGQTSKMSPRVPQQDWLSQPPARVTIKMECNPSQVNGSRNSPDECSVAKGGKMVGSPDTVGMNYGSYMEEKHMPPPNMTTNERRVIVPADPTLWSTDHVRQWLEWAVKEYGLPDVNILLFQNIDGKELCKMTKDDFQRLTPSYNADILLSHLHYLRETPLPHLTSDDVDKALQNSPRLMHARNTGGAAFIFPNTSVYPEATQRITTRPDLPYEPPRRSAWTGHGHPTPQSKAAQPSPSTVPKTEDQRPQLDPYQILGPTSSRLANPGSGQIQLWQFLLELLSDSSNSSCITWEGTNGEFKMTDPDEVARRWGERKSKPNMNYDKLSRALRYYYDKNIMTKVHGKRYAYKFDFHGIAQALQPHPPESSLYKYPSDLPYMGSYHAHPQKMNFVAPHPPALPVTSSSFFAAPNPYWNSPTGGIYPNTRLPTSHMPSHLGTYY
How it was run: as §1

ELF1 = ELF1 (Homo sapiens, UniProt P32519 1-619); conditions: protein: recombinant; tags: N-terminal GST; dsDNA, one strand shown
ELF1, sequence (P32519 whole entry): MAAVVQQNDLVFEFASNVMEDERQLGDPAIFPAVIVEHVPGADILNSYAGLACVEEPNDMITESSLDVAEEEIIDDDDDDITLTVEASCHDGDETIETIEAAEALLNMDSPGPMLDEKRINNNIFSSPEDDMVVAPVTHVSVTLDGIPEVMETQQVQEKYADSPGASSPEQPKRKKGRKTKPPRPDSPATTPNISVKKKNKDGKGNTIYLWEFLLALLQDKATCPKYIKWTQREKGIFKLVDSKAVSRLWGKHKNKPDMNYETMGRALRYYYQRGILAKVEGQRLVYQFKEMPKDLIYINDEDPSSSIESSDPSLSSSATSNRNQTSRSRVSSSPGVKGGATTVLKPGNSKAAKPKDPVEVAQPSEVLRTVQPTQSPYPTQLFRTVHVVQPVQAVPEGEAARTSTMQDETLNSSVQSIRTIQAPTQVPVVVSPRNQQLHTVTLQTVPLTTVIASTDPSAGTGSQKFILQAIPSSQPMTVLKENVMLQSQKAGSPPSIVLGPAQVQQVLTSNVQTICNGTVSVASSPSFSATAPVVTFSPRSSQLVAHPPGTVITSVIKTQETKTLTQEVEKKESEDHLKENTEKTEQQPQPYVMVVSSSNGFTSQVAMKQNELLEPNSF
How it was run: as §1

EHF = molecular target: T5, EHF (Homo sapiens, UniProt Q9NZC4 1-300); conditions: protein: recombinant; tags: N-terminal GST; dsDNA, one strand shown
T5 sequence: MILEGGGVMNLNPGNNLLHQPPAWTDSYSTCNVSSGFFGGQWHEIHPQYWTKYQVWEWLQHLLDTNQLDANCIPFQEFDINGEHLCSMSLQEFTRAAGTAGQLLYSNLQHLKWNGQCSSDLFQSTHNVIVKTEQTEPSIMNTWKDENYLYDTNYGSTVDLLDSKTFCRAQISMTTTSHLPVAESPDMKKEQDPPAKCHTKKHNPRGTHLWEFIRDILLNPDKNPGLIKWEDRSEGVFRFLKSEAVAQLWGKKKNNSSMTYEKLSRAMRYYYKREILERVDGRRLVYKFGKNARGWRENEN
How it was run: as §1

SPI1 = SPI1 (Homo sapiens, UniProt P17947 1-270); conditions: protein: recombinant; tags: N-terminal GST; dsDNA, one strand shown
How it was run: as §1

SPIB = SPIB (Homo sapiens, UniProt Q01892 1-262); conditions: protein: recombinant; tags: N-terminal GST; dsDNA, one strand shown
SPIB, sequence (Q01892 whole entry): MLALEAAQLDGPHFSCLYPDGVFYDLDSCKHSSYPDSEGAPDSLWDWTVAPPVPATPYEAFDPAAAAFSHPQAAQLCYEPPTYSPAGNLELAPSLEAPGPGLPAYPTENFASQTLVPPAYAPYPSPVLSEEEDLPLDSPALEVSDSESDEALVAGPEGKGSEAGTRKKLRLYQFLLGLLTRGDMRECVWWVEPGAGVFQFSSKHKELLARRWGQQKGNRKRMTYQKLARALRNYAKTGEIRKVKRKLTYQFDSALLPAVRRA
How it was run: as §1

ELK3 = molecular target: T6, ELK3 (Homo sapiens, UniProt P41970 1-407); conditions: protein: recombinant; tags: N-terminal GST; dsDNA, one strand shown
T6 sequence: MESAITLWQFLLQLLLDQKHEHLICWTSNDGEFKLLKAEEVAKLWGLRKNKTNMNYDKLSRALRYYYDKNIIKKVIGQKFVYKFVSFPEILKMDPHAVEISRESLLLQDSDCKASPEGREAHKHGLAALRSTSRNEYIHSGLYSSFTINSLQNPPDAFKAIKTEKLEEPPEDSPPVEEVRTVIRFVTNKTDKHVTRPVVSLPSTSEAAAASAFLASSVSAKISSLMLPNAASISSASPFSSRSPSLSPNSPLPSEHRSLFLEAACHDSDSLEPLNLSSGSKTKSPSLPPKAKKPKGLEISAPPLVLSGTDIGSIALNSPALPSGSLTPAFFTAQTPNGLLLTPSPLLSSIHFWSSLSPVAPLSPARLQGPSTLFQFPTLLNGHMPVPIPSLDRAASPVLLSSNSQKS
How it was run: as §1

FEV = molecular target: T7, FEV (Homo sapiens, UniProt Q99581 1-238); conditions: protein: recombinant; tags: N-terminal GST; dsDNA, one strand shown
T7 sequence: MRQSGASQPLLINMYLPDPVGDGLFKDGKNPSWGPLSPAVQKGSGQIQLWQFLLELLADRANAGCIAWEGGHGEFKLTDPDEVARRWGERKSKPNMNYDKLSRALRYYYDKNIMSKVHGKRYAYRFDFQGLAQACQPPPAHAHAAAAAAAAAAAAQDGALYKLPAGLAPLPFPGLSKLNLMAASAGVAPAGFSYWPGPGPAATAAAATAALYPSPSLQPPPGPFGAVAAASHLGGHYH
How it was run: as §1

ETV5 = ETV5 (Homo sapiens, UniProt P41161 1-510); conditions: protein: recombinant; tags: N-terminal GST; dsDNA, one strand shown
ETV5, sequence (P41161 whole entry): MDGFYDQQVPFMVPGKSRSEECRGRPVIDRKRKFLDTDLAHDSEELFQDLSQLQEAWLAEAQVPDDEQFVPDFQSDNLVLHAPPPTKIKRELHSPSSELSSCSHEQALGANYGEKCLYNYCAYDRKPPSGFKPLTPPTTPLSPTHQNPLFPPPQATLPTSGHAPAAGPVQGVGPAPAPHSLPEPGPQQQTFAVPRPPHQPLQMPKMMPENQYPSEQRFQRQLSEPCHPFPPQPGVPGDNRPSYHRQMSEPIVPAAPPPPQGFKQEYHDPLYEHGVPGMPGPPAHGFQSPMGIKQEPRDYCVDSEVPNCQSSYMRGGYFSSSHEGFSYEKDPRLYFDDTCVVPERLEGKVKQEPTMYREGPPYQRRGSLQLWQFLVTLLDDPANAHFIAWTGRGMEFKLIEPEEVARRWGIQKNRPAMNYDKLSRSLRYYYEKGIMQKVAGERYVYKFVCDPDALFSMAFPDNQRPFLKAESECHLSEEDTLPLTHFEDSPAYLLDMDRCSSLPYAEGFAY
How it was run: as §1

HSF1 = HSF1 (Homo sapiens, UniProt Q00613 1-529); conditions: protein: recombinant; tags: N-terminal GST; chain copies: 3; dsDNA, one strand shown
HSF1, sequence (Q00613 whole entry): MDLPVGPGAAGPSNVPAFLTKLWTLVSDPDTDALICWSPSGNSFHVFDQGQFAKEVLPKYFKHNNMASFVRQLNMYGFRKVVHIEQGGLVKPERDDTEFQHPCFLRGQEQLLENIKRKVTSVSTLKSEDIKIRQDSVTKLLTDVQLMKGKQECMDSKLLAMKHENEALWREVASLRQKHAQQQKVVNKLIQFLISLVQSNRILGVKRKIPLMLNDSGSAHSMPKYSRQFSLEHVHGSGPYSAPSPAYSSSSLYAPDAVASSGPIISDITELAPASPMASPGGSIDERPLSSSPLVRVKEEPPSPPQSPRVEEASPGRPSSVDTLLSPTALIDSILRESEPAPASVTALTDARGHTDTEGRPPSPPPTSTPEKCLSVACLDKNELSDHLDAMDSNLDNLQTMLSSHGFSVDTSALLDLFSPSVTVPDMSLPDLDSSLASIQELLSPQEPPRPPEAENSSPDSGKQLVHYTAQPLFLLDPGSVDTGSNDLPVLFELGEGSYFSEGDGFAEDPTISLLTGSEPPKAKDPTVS
How it was run: as §1

SPIC = molecular target: T8, SPIC (Homo sapiens, UniProt Q8N5J4 1-248); conditions: protein: recombinant; tags: N-terminal GST; dsDNA, one strand shown
T8 sequence: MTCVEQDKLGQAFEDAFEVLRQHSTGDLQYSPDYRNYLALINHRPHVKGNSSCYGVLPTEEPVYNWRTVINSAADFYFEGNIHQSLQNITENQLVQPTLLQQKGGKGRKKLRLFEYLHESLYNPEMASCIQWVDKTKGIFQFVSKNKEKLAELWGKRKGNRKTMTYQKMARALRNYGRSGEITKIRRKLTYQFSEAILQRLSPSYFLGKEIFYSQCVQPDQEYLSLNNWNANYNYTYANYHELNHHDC
How it was run: as §1

ELF4 = ELF4 (Homo sapiens, UniProt Q99607 1-663); conditions: protein: recombinant; tags: N-terminal GST; dsDNA, one strand shown
ELF4, sequence (Q99607 whole entry): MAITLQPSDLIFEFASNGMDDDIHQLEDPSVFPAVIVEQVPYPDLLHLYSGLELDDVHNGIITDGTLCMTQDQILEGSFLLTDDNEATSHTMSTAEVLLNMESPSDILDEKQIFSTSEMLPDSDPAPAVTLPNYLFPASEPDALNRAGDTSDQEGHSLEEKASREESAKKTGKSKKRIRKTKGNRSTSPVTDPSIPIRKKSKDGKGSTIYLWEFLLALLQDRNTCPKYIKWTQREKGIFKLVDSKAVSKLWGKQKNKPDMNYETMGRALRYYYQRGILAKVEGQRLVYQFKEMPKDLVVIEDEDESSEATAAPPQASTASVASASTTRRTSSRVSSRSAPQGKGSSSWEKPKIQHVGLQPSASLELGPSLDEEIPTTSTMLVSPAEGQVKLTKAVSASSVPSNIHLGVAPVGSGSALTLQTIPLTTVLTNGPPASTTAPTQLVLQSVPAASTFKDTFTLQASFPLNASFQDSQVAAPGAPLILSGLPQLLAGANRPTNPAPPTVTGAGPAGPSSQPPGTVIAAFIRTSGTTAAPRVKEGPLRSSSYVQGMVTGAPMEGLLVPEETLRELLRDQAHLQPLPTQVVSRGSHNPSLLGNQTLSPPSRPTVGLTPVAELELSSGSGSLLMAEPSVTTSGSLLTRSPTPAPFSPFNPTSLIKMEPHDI
How it was run: as §1

ELK4 = molecular target: T9, ELK4 (Homo sapiens, UniProt P28324-2 1-405); conditions: protein: recombinant; tags: N-terminal GST; dsDNA, one strand shown
T9 sequence: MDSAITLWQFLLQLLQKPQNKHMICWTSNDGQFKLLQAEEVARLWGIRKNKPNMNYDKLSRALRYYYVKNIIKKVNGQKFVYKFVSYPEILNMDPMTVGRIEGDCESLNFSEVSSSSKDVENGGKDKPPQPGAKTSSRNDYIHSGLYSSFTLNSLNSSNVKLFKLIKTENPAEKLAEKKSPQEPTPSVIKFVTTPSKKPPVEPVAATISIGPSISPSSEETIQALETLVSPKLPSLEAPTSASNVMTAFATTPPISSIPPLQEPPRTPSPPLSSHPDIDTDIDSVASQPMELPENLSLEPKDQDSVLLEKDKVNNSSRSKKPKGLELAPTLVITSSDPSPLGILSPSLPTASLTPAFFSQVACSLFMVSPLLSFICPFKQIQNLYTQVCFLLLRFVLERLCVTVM
How it was run: as §1

ETV2 = molecular target: T10, ETV2 (Homo sapiens, UniProt O00321 1-342); conditions: protein: recombinant; tags: N-terminal GST; dsDNA, one strand shown
T10 sequence: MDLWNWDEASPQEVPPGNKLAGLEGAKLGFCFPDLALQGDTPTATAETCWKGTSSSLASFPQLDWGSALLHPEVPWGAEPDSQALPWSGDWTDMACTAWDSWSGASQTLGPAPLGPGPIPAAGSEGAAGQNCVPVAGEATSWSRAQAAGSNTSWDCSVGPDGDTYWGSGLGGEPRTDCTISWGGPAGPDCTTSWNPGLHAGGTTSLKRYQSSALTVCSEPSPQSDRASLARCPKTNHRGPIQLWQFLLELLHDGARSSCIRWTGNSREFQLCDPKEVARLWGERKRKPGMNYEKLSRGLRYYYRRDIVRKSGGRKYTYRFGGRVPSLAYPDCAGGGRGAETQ
How it was run: as §1

ELF3 = molecular target: T11, ELF3 (Homo sapiens, UniProt P78545 1-371); conditions: protein: recombinant; tags: N-terminal GST; dsDNA, one strand shown
T11 sequence: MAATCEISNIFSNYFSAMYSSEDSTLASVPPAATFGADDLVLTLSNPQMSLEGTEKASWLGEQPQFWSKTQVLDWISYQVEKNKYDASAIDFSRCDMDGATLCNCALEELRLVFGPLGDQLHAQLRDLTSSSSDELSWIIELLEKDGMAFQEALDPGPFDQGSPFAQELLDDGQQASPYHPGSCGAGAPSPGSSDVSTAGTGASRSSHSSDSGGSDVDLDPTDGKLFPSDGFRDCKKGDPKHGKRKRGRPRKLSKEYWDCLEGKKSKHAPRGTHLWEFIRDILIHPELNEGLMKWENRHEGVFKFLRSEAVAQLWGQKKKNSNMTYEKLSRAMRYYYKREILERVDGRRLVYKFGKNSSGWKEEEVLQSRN
How it was run: as §1

CRX = CRX (Homo sapiens, UniProt O43186 1-299); conditions: protein: recombinant; tags: N-terminal GST; dsDNA, one strand shown
CRX, sequence (O43186 whole entry): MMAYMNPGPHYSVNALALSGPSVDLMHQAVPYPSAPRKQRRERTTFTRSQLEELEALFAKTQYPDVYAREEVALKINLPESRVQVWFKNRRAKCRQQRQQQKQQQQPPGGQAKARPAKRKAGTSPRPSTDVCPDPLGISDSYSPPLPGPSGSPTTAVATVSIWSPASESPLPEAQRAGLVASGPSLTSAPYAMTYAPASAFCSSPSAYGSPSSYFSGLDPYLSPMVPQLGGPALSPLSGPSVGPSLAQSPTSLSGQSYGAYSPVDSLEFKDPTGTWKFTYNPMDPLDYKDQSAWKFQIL
How it was run: as §1

ETV1 = ETV1 (Homo sapiens, UniProt P50549 1-477); conditions: protein: recombinant; tags: N-terminal GST; dsDNA, one strand shown
ETV1, sequence (P50549 whole entry): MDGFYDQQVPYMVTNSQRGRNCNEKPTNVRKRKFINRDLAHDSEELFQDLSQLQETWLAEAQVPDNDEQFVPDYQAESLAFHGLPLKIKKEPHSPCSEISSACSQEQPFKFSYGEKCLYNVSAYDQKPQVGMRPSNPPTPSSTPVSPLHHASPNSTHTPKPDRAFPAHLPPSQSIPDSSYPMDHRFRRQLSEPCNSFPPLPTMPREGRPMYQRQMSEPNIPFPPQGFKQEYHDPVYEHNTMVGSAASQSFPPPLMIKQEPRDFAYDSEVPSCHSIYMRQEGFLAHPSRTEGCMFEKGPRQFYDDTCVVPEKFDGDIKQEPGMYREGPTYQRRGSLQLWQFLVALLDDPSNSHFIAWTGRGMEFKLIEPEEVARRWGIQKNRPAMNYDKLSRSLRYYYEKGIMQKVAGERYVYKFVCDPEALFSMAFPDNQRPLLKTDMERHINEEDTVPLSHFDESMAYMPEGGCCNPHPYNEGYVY
How it was run: as §1

CCTCAG
binding signal (FLI1): 1.17 fold enrichment (6-mer frequency, TF over GST control)
binding signal (ELK1): 1.23 fold enrichment (6-mer frequency, TF over GST control)
binding signal (GABPA): 1.35 fold enrichment (6-mer frequency, TF over GST control)
binding signal (ERG): 1.21 fold enrichment (6-mer frequency, TF over GST control)
binding signal (ELF1): 1.27 fold enrichment (6-mer frequency, TF over GST control)
binding signal (EHF): 1.17 fold enrichment (6-mer frequency, TF over GST control)
binding signal (SPI1): 1.17 fold enrichment (6-mer frequency, TF over GST control)
binding signal (SPIB): 1.35 fold enrichment (6-mer frequency, TF over GST control)
binding signal (ELK3): 1.24 fold enrichment (6-mer frequency, TF over GST control)
binding signal (FEV): 1.21 fold enrichment (6-mer frequency, TF over GST control)
binding signal (ETV5): 1.12 fold enrichment (6-mer frequency, TF over GST control)
binding signal (HSF1): 1.07 fold enrichment (6-mer frequency, TF over GST control)
binding signal (SPIC): 1.17 fold enrichment (6-mer frequency, TF over GST control)
binding signal (ELF4): 1.3 fold enrichment (6-mer frequency, TF over GST control)
binding signal (ELK4): 1.4 fold enrichment (6-mer frequency, TF over GST control)
binding signal (ETV2): 1.37 fold enrichment (6-mer frequency, TF over GST control)
binding signal (ELF3): 1.35 fold enrichment (6-mer frequency, TF over GST control)
binding signal (CRX): 1.15 fold enrichment (6-mer frequency, TF over GST control)
binding signal (ETV1): 1.13 fold enrichment (6-mer frequency, TF over GST control)
